Bioassay records (PubChem)
FEN1 inhibitor: human FEN1 inhibition | actives 0.35% (n = 390,000) | Potency, µM (doses to about 114 µM), without a hit: top-dose activity change, negative = inhibition, hits mostly inhibitors | AID 588795 | Recombinant FEN1 flap cleavage, fluorescence, 15 min; note: nearly all actives have a fitted effect of over 65% in size
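Quantitative HTS format: each compound was titrated, incubated with 10 nM nuclease for 15 min at room temperature, then challenged with flap substrate at 50 nM final. Signal change over 15 min gave concentration–effect curves.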
APEX1 inh: blocks human APE1 abasic DNA cleavage; P27695; recombinant APE1, TAMRA/BHQ-2 abasic DNA cleavage fluorescence; Potency, µM (highest dose often 65.8 µM), without a hit: at the highest dose activity change, negative = inhibition, hits mostly inhibitors; actives 0.35% (n = 350,000);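 note: plate controls were vehicle for no effect and reference inhibitor for full effect; nearly all actives have a fitted effect of over 55% in size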
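0.75 nM APE1 + cpd, 15 min RT; start w/ 50 nM TAMRA/BHQ-2 THF-abasic dsDNA; kinetic fluor 525/598 nm ×3 reads @60 s; Δ(read3−read1); normalized to DMSO and NSC13755 control wells.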
BLM inh: Bloom syndrome helicase (human) inhibition; P54132; recombinant BLM DNA unwinding, fluorescence dequenching; Potency, µM (highest dose often 56.1 µM), without a hit: at the highest dose activity change, negative = inhibition, most hits filed as inhibitors; actives 0.2% (n = 350,000);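 note: plate controls were vehicle for no effect and no enzyme for full effect; nearly all actives have a fitted effect of over 35% in size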
TDP1 inh: blocks human tyrosyl-DNA phosphodiesterase 1; Q9NUW8; recombinant TDP1, AlphaScreen DNA substrate cleavage; Potency, µM (doses to about 130 µM), for inactives: at the top dose activity change, negative = inhibition, actives largely listed as inhibitors; actives 0.28% (n = 350,000); note: nearly all actives have a fitted effect of over 40% in size
Target sequence (Q9NUW8 whole entry, looked up): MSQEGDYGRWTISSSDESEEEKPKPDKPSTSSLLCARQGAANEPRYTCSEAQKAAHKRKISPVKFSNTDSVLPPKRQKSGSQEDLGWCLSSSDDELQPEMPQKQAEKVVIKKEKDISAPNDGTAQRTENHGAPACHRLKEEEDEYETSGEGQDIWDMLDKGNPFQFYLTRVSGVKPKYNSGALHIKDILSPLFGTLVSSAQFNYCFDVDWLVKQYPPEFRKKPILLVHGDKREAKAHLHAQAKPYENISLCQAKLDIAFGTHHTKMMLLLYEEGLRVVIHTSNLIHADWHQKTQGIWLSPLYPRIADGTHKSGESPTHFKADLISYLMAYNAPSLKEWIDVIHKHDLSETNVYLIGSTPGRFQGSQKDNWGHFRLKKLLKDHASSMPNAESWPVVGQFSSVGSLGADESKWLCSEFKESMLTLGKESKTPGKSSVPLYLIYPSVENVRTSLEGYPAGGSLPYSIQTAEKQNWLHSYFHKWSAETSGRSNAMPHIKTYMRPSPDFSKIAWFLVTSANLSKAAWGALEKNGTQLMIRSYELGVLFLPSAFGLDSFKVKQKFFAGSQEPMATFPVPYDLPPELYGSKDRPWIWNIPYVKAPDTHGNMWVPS
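Steps: enzyme plus compound, 15 min RT; add biotin/phosphotyrosine-FITC oligonucleotide (15 nM final), react 5 min; add donor/acceptor beads (10 ug/ml final), 10 min; read AlphaScreen. Tdp1 at 1 nM final.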
RECQ1 inh-1: RECQ1 (human) helicase inhibition. P46063. RECQ1 DNA unwinding, red fluorescence kinetic read. Potency, µM (top dose mostly 57.3 µM), inactives show top-dose activity, negative = inhibition, hits mostly inhibitors. AID 2549. actives 0.54% (n = 240,000);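 note: plate controls were vehicle for no effect and no enzyme for full effect; nearly all actives have a fitted effect of over 30% in size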
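50 nM RECQ1T1 preincubated 15 min with compound in Tris pH 8.0 buffer with MgCl2, DTT, Tween-20 and 2.5 ug/ml poly(dI-dC); started with 200 nM TAMRA/BHQ-2 forked duplex and 2 mM ATP. Unwinding read as fluorescence (525/598 nm), two reads 2 h apart.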
RECQ1 conf: confirmation of human RECQ1 helicase inhibitors; shares compounds with RECQ1 inh-1; RECQ1 helicase DNA unwinding, fluorescence; Potency, µM (top dose mostly 229 µM), for the others: at the top dose activity change, negative = inhibition, hits mostly inhibitors; actives 28% (n = 610); AID 2708; note: nearly all actives have a fitted effect of over 45% in size
ADP FP counter: displaces ADP in a fluorescence polarization counter-screen for RECQ1 hits | shares compounds with RECQ1 inh-1 | ADP fluorescence polarization displacement counterscreen | Potency, µM (highest dose often 228 µM), for inactives: at the highest dose activity change, negative = inhibition, actives largely listed as inhibitors | actives 27% (n = 530) | AID 2711; note: nearly all actives have a fitted effect of over 45% in size
RECQ1 inh-2: RECQ1 helicase inhibition confirmed, round 2; shares compounds with RECQ1 inh-1; AID 504841; actives 15% (n = 1,100); Potency, µM (top dose mostly 119 µM), without a hit: at the top dose activity, negative = inhibition, usual class: inhibitors; recombinant RECQ1 DNA unwinding, red fluorescence; note: nearly all actives have a fitted effect of over 50% in size
Numbers without * were called inactive; ! = a repeat was not active; [ ] = another dose, or the depositor's remark. Hits are enriched below; roughly 0.92% of the tested compounds scored in any of these assays. Calls come from the whole dose curve; as a rule, active = well fitted curve in the direction sought with a large enough effect; inconclusive = small, poorly fitted or top-dose-only effect, or another doubt; inactive = no such curve, though single readings can be large; an effect the other way counts as inactive or inconclusive. Unless noted, % is set by controls: 0 for no effect and ±100 for the full control effect; potency is the fitted concentration of half-maximal effect.

For CC(C)CCNC(=O)c1c(N)n(CC2CCCO2)c2nc3ccccc3nc12 (stereo not given) the results were FEN1 inhibitor inconclusive, APEX1 inh inconclusive, BLM inh inconclusive, TDP1 inh -2%, RECQ1 inh-1 inconclusive and RECQ1 inh-2 -20%.
Screening CC[C@]1(O)CC(O[C@@H]2CC(N(C)C)C(O)C(C)O2)c2c(cc3c(c2O)C(=O)c2c(O)cccc2C3=O)C1C(=O)OC (stereo not given in full) returned APEX1 inh 14µM*, BLM inh 28%, TDP1 inh 9%, RECQ1 inh-1 10µM*, RECQ1 conf 112µM* and ADP FP counter 4.5µM*.
CC(C)n1c(=O)c(C=Nc2ccc(S(N)(=O)=O)cc2)c(O)n(Cc2ccco2)c1=O was read as FEN1 inhibitor -12%, APEX1 inh inconclusive, BLM inh -4%, TDP1 inh 4%, RECQ1 inh-1 inconclusive and RECQ1 inh-2 -13%.
Screening Nc1ccccc1-c1ccccc1 returned APEX1 inh 4%, TDP1 inh 14% and RECQ1 inh-1 -3%.
For CC[C@H](C)[C@H](NC(=O)CN)C(=O)N[C@@H](CC(C)C)C(=O)NCC(=O)N[C@@H](Cc1ccccc1)C(=O)N[C@H](C(=O)N[C@@H](Cc1ccccc1)C(=O)N[C@H](C(=O)N[C@@H](CC(C)C)C(=O)O)[C@@H](C)O)C(C)C the results were APEX1 inh -7%, BLM inh -3%, TDP1 inh 6% and RECQ1 inh-1 -7%.
For Fc1ccc(C(OCCN2CCN(C/C=C/c3ccccc3)CC2)c2ccc(F)cc2)cc1 the results were APEX1 inh -7%, TDP1 inh 22% and RECQ1 inh-1 4%.
`CN(C)C1C(=O)C(C(N)=O)=C(O)[C@@]2(O)C(=O)C3=C(O)c4c(O)cccc4[C@@](C)(O)C3[C@H](O)C12` (stereo not given in full) gave APEX1 inh 12%, BLM inh -10% and RECQ1 inh-1 -3%.
For O=C1NC(=O)C(=Cc2coc3ccccc3c2=O)C(=O)N1 the results were FEN1 inhibitor -19%, APEX1 inh -1%, BLM inh -4%, TDP1 inh -2% and RECQ1 inh-1 10%.
For CCNC1(c2cccs2)CCCCC1=O (stereo not given) the results were APEX1 inh 5%[21 µM].
`O=C1C[C@@H](c2ccc(O)cc2)Oc2cc(O)cc(O)c21` gave FEN1 inhibitor 6%, APEX1 inh -2%, BLM inh 1%, TDP1 inh 0% and RECQ1 inh-1 -3%.
`CCCCOC(C)=O` gave APEX1 inh 2%, TDP1 inh 13% and RECQ1 inh-1 0%.
`O=c1oc2ccccc2c(O)c1C(c1ccccn1)c1c(O)c2ccccc2oc1=O` gave FEN1 inhibitor 17%, APEX1 inh inconclusive, BLM inh -15%, TDP1 inh 9%, RECQ1 inh-1 7.9µM* and RECQ1 inh-2 inconclusive.
For Nc1c(C(=O)NCCc2ccccc2)c2nc3ccccc3nc2n1CCN1CCOCC1 the results were FEN1 inhibitor -31%, APEX1 inh -5%, BLM inh -13%, TDP1 inh 5%, RECQ1 inh-1 8.9µM*, RECQ1 conf -7%[114 µM], ADP FP counter -5%[91.9 µM] and RECQ1 inh-2 -17%.
For CCC(C)NC(=O)c1c(N)n(CC2CCCO2)c2nc3ccccc3nc12 (stereo not given) the results were FEN1 inhibitor inconclusive, APEX1 inh -3%, BLM inh inconclusive, TDP1 inh 0%, RECQ1 inh-1 inconclusive and RECQ1 inh-2 -28%.
CC(O)C(C)OC(=O)[C@@H]1C[C@@H]2c3cccc4c3c(cn4C(C)C)C[C@H]2N(C)C1 (stereo not given in full) was read as APEX1 inh 3%, TDP1 inh 12%[56.1 µM], RECQ1 inh-1 35µM*! and RECQ1 inh-2 56µM*.
For NCC(=O)c1cccc([N+](=O)[O-])c1 the results were FEN1 inhibitor 14%.
For CNc1ccc(C(=O)CC(O)CCC(C)C2OC(=O)CC(O)CC(=O)CC(O)CC(O)CC(O)CC(O)CC3(O)CC(O)C(C(=O)OC)C(CC(O[C@@H]4O[C@H](C)[C@@H](O)[C@H](N)[C@@H]4O)/C=C/C=C/C=C/C=C/C=C/C=C/C=C/C2C)O3)cc1 (stereo not given in full) the results were APEX1 inh 3%.
`ClC=CCl` gave APEX1 inh 15%, TDP1 inh 21% and RECQ1 inh-1 -6%.
Screening Cc1ccc(CSc2n[nH]c(N)n2)cc1 returned FEN1 inhibitor -6%, APEX1 inh 11%, BLM inh -8%, TDP1 inh 0%, RECQ1 inh-1 28µM* and RECQ1 inh-2 -6%.
CCC(C)NC(=O)c1c(N)n(Cc2ccc3c(c2)OCO3)c2nc3ccccc3nc12 (stereo not given) was read as FEN1 inhibitor -1%, APEX1 inh -10%, BLM inh inconclusive, RECQ1 inh-1 inconclusive and RECQ1 inh-2 -5%.
Screening Cc1ccc(-c2nc3c(=O)n(C)c(=O)nc-3n(C)n2)cc1 returned FEN1 inhibitor -17% and TDP1 inh 3%.
For CCC(C)NC(=O)c1c(N)n(CCCOC)c2nc3ccccc3nc12 (stereo not given) the results were FEN1 inhibitor -24%, APEX1 inh -10%, BLM inh inconclusive, TDP1 inh -8%, RECQ1 inh-1 inconclusive and RECQ1 inh-2 -11%.
`O=[N+]([O-])c1ccc(NCc2ccccc2)c2nonc12` gave FEN1 inhibitor -15%, APEX1 inh -3%, BLM inh -8%, TDP1 inh -3%, RECQ1 inh-1 11µM*, RECQ1 conf 20µM*, ADP FP counter 2.2µM* and RECQ1 inh-2 45µM*.
